Experimental findings from PubChem BioAssay (EPA / NIEHS) are described below.

Records with an inconclusive call do not appear. Activity calls are given as the source filed them. How the source made its calls: active means hit-call score of the fitted dose curve at least 0.9, where 1 is the maximum; inconclusive means response in the unintended direction; inactive means score below 0.9.

The nature of this experiment: Tanguay_ZF_120hpf_PIG_legacy: (Legacy) Oregon State University Tanguay Lab 120 Hour Post-fertilization zebrafish Assay for Pigmentation Malformation (AID 2283650).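 Further: dechorionated Tropical 5D zebrafish embryos exposed singly from 6 to 120 hpf.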 As to the method:
Tanguay_ZF_120hpf_legacy is a whole embryo, multiplexed endpoint assay using zebrafish larvae exposed for 120 hours post fertilization on a 96-well plate.Tanguay_ZF_120hpf_PIG_legacy is one of one assay component(s) measured or calculated from the Tanguay_ZF_120hpf_legacy assay. It is designed to make measurements of zebrafish development as detected with brightfield microscopy of developing zebrafish embryos.Data from the assay component Tanguay_ZF_120hpf_PIG_legacy was analyzed into 1 assay endpoints. This assay endpoint, Tanguay_ZF_120hpf_PIG_legacy, was analyzed in the positive analysis fitting direction relative to DMSO as the negative control and baseline of activity. Using a type of morphology reporter, gain-of-signal activity can be used to understand changes in developmentals as they relate to the whole embryo. To generalize the intended target to other relatable targets, this assay endpoint is annotated to the zebrafish development intended target family, where the subfamily is embryonic pigmentation.
Zebrafish husbandry: Tropical 5D wild-type adult zebrafish were housed in at an approximate density of 1000 per 100 gallon tank at the Sinnhuber Aquatic Research Laboratory, Oregon State University, Corvallis, OR. Each tank was kept at standard laboratory conditions of 28C on a 14-h light/10-h dark photoperiod in fish water consisting of reverse osmosis water supplemented with a commercially available salt (Instant Ocean). Spawning funnels were placed into the tanks the night prior, and embryos were collected and staged. To increase bioavailability, the chorion was enzymatically removed using pronase (63.6mg/ml, >/= 3.5U/mg, Sigma-Aldrich: P5147) at 4 hours post fertilization (hpf) using a custom automated dechorionator.Chemical exposures: Six hpf dechorionated embryos were placed 1 embryo per well in a 96-well plate prefilled with 90 ul of EM using automated embryo placement systems (AEPS). Ten microliters of each row of dilution plate 2 was added to 2 exposure plates. The final DMSO concentration used was 0.64% (vol/vol). Thirty-two embryos were also exposed to 5uM trimethyltin chloride (positive control). Plates were sealed to prevent evaporation and foil covered to reduce light exposure and kept in a 28C incubator. Embryos were statically exposed until 120 hpf. At 24 hpf, embryos were assessed for photomotor response using a custom photomotor response analysis tool (PRAT) and for developmental toxicity endpoints (MO24: mortality at 24 hpf, DP: developmental progression, SM: spontaneous movement, and NC: notochord distortion). At 120 hpf, locomotor activity was measured using Viewpoint Zebralab and assessed for 18 endpoints. Zebrafish acquisition and analysis program (ZAAP), a custom program designed to inventory, acquire, and manage zebrafish data, was used to collect developmental endpoints as either present or absent (i.e., binary responses were recorded). If mortality occurred for an embryo (at either 24 or 120 hpf), the non-mortality endpoints were not measured.
For the molecule `CC(C)(C)c1ccccc1O`, the molecule was called inactive.
In the case of `Clc1cccc(Cl)c1Cl` it was “inactive”; in that of `O=C(N[C@H]1CN2CCC1CC2)c1ccc2c(c1)OCCO2`, “inactive”.
Turning to `Oc1cc(Cl)c(Cl)cc1Cl`, the molecule was classed as inactive.
In the case of `CN(C)C(=S)S` it was “inactive”.
As for `Cc1cc(C)cc(C)c1`, the call was inactive.
The entry for `N#Cc1cccnc1` is “inactive”; for `O=C(O)C1(c2ccc3c(c2)OC[C@H](Cc2ccc(-c4ccccc4)cc2)[C@H]3O)CCCC1` it is “inactive”.
The entry for `COc1ccccc1N` is “inactive”; for `OCCN(CCO)CCO` it is “inactive”; for `Oc1c(Cl)cc(Cl)cc1Cl` it is “inactive”.
The entry for `CC(C)O.CC(C)O.OCCN(CCO)CCO.OCCN(CCO)CCO.[Ti]` is “inactive”.
